Measurements: the supplement of paper PMC11417369
Over roughly 25,000 sequences, “ln(normalized median fluorescence intensity)” has its median near 6.7; the highest 2% begin near 10. What follows is part of a selection rich in the highest values, with near analogues and random picks from the rest.

Each sequence was assayed on PfHDP1 homeodomain (GST-tagged) (assay: gcPBM binding intensity (ln(normalized median fluorescence intensity)); higher = stronger DNA binding).
In short: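 Binding intensity values are the highest Masliner-normalised natural-log median intensity among replicate spots of either probe orientation. The binding step lasted 1 h in 1× PBS with 1% milk, 0.2 mg/ml BSA, 0.5% salmon testes DNA and 0.03% Triton X-100, using GST-tagged P. falciparum DNA-binding domains expressed in E. coli on an Agilent 4 × 180k array of primer-extended double-stranded 36-bp intergenic genomic probes plus negative controls. Alexa488 anti-GST antibody and a 488 nm scan detected bound protein.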

| Sequence | gcPBM binding intensity (ln) |
| --- | --- |
| TATTTTTATCAATTCACACATAAATATATTTATATG [CACACA_site5547] | 6.57 |
| TATAATAATACTTATTGTACTATTAGTTTAATTCAT [XGTACX_site6638] | 6.15 |
| ATTTTAAATGTTATGCGTACATATTAATCCTACTTA [XGTACX_site1344] | 6.69 |
| AATTAGACATAATATACACACATATATTATATATAT [CACACA_site2691] | 6.91 |
| TACATAAAATATATCACACATATAATATATATATAT [CACACA_site5834] | 8.54 |
| ATATATTTTTAATATGCACACAAGAATACATTCACA [CACACA_site914] | 9.51 |
| ACCCTCATATTATAGACACACACAAAAAAAATAAAA [CACACA_site7941] | 6.66 |
| TTATATATTTTTTGCACACCAAAAAAGAGAATATTC [CACACA_site2730] | 10 |
| CTAATCGTGCACAACTGTACATTTGTCAAGGGCAAT [XGTACX_site8662] | 10.8 |
| TGCAATTTAATATGAGTGCATATATTGAGAAAATAC | 9.36 |
| ATACATATGGTGGATCGTACATATATATAATATGTA [XGTACX_site8631] | 6.5 |
| TATATATATATATGTACACACATCAATCATATTAAC [CACACA_site1946] | 9.26 |
| TTTATATTAGGTCTTGAACGATTTTCATCATTATTA [TGCATGCA_negctrl_site100] | 6.04 |
| ATTTAGAAAAATAAAACACACATATATCTGTAAATA [CACACA_site6119] | 6.53 |
| TGGAGGATAGTTCACAGTACCCAGTAACTCTACGGA [XGTACX_site4930] | 6.22 |
| TAATATATGTATTGCACACCTATAACCATTATTTCT [CACACA_site1498] | 10.5 |
| AATGCTATCATTAATGCACACATTTAAAATTAATAT [CACACA_site3548] | 10 |
| ATATATAATAAATACACACACATGTATTTATAAATA [CACACA_site5135] | 6.8 |
| TTATGAAAATATTTTTTTCGTTTGATGTATATGTTT [CACACA_negctrl_site1556] | 6.22 |
| ACCCATTGCTCACGTGCACACATAGAAAAATAATTC [CACACA_site4389] | 10.7 |
| TGCACAAAGTTATGCACACACCTAAAATTAATTTTT [CACACA_site7385] | 10.5 |
| ATACATAAAATTAAAACACACATTTGATTAAATACG [CACACA_site7088] | 6.6 |
| TGCTGTATATTTTTCTGTACACATTTATATATTCCA [XGTACX_site6244] | 6.65 |
| TTAATATAACTTTTTGCACACTTAATTTTTTTTTTT [CACACA_site3364] | 10.2 |

| Sequence | gcPBM binding intensity (ln) |
| --- | --- |
| TGCATAAATTTATGCACACATAAAAAAAAAAAAAAA [CACACA_site2923] | 10.4 |
| TTTTTTTTTTTCAATAGTACTTTCCATTTACATATA [XGTACX_site3889] | 6.32 |
| TATTAACACTTTATAGAAACAAAAAAATAAGCAAAA [XGTACX_negctrl_site295] | 6.79 |
| AAAAACTTAATATTCACACATATATATATATATATA [CACACA_site5240] | 9.48 |
| TTTTTGATGAAATATTATTTTCCTGACTTGGATTAA [CACACA_negctrl_site148] | 6.27 |
| CACAAAATAAATTAAACACACAACATCATATATGTA [CACACA_site846] | 6.57 |
| AAATACATACATTAATGTACAAATAGAAACACTCTT [XGTACX_site1512] | 6.85 |
| ATAAAAATATAAACATGTACATAAAAATCTATATAT [XGTACX_site405] | 6.72 |
| ATATATATATATATTACACACATGTGCAATTAAAAT [CACACA_site1778] | 10.7 |
| TAAGATGATATAGACTGTACATATTGAACTTACAAG [XGTACX_site4290] | 6.29 |
| CACTTTTTTTAAATGTGTACGTATATGAAAATATCA [XGTACX_site4854] | 6.38 |
| TTATGTCATAAATGCACACATATATAAATACAGATA [CACACA_site4959] | 10.3 |
| AATATATATGGACATGCATGGACATAATAATCTATT [TGCATGCA_site838] | 6.47 |
| TAATTATCACATTGCACACACATTTCCTTTTACATT [CACACA_site3443] | 9.61 |
| AACATGCAAACATGCACACAGAAAAAAAAAATATAT [CACACA_site1565] | 9.37 |
| TATATATTGATATGCACACCTATGTATTGATGTATA [CACACA_site1073] | 10 |
| AAAAAAAATTAATTAGTGCAAAATATATACAAAATA [GTGCAC_site9762] | 10.4 |
| TATACATACTCACCCACACACAAAAAAAAAAAAAAA [CACACA_site862] | 6.43 |
| TATCCTAACTTTAGATGTACACAAATAAAAAAAAAA [XGTACX_site4491] | 6.32 |
| TATAAAAAAATAAAAGGAATATACTTGCAAAGGGTA [CACACA_negctrl_site1438] | 8.14 |
| TTTTTCCCCCTTTTTTTGATTTTTATCTTAATTCTA [TGCATGCA_negctrl_site287] | 5.85 |
| GTCAAATTTTTGTGCACACATATATAGTTATTATTA [CACACA_site2241] | 11.7 |
| AATAAATATATATACACACCCATATATATATATATA [CACACA_site2595] | 9.48 |
| TTTATATATAAATATATATATATATATATATATATA [TGCATGCA_negctrl_site121] | 9.28 |

| Sequence | gcPBM binding intensity (ln) |
| --- | --- |
| TTTTTCATATTATACTTTTATATACATATATAAAAA [XGTACX_negctrl_site281] | 6.49 |
| TTTAATAATTATTAAAGTACAAAATAAATATTGAAT [XGTACX_site7538] | 6.7 |
| GGATTTATTTTATATACACACATACCTATATTTATA [CACACA_site7084] | 6.84 |
| TGTGTTCATATATGCACACGCATATATATTATTGTT [CACACA_site3822] | 9.67 |
| TCCTTAAAATATATCACACATTTCGTTCATTTATAA [CACACA_site4346] | 6.65 |
| CCTATAAAACCATATACACACATATAAATAAAAAAA [CACACA_site7809] | 6.58 |
| TATATATCTTTATGCACACACAAAGAAAATTTTCCT [CACACA_site7366] | 10.5 |
| AGGATATGCAGACACACACACATATAGATTTATATA [CACACA_site7100] | 6.6 |
| TTGTTCTAATATATTGCACACGTAAAAATATAGGTA [CACACA_site8195] | 10.1 |
| AATATATCATTATATAAACACACAATATGTTTTTTA [CACACA_site9260] | 6.22 |
| ACGCTAATTATGTGCACACAAATTAAAGGTCTACAA [CACACA_site147] | 11.4 |
| GAAAAATTAAAAATAACACACACATATATATATTTA [CACACA_site8896] | 6.38 |
| TCGTATATGGATTTTGCACACAATTTTAATTTAAAT [CACACA_site4635] | 10.7 |
| GTTAACAAATAATGCACACAAATGGATAAAATTATA [CACACA_site3725] | 9.97 |
| CAATGTTAATATAATACACACAATATGTATTTGTCT [CACACA_site1162] | 6.8 |
| TCTTTTATGCACATTGAGTAAACAACATATTTTTAA [TGCATGCA_negctrl_site561] | 10.9 |
| TATTCTTACACGTTTGCACACTAAAATATATATATA [CACACA_site435] | 9.97 |
| TTATATGTTTTGTGTACACAATTTATTAAATTAATA [CACACA_site5645] | 8.03 |
| ATACATAAAATTAAAACACACATTTTATTAAATACG [CACACA_site2167] | 6.44 |
| AAAAAAAAAAAAAACACACACACACCCATAAATATA [CACACA_site151] | 6.87 |
| TTTATAAAATTTATTGCACACAATTATTTTATAATT [CACACA_site2489] | 9.98 |
| CTATATATTTTTCATTGTACACAAATTAAAGAAAAA [XGTACX_site8385] | 6.61 |
| GTATATAATATTAGTGCACACACAAAAATGTACTAA [CACACA_site8112] | 10.3 |
| TATATATAAGCGTGTACACATTCTGAGTGTTGTATA [CACACA_site4502] | 7.02 |

| Sequence | gcPBM binding intensity (ln) |
| --- | --- |
| TGTTAAAATTATTTGGTGCACTTGTTTTACCTTATT | 9.92 |
| ACCCAATTTTTTAGTACACACATATAAATATATAAA [CACACA_site4944] | 6.86 |
| TAAATATAAACACAAACACACACATATATATATATA [CACACA_site7978] | 9.27 |
| TTTATTTATATAATTACACACATATATACACAAATG [CACACA_site8903] | 6.83 |
| TCATAACAACTTTGTGTGCACATAAAACATGTATAT | 11 |
| TTTTGAATATTTGGTCGTACGTAAAAATAGATAATT [XGTACX_site5755] | 6.75 |
| TTGTTTTTCTTTGAATGTACTTAATGATTTCCAATT [XGTACX_site2499] | 6.44 |
| AATTATATAACAAATTGTACGAATGAAAATATTATT [XGTACX_site4237] | 6.79 |
| TATTAATGCAAATGTTATATGTGCATACATAAATGT [CACACA_negctrl_site790] | 10.9 |
| AATGTTAAACTATGATGTACGGTTAAAAATATAATT [XGTACX_site893] | 6.43 |
| GTATTATTATTATGCACACAAAAATATTTATACATA [CACACA_site3656] | 10.9 |
| AACTTAAAAAATAAATGTACATAAATATAAACATAT [XGTACX_site2987] | 6.59 |
| TCTTATTAAAATATTTATATAGGTAATCACAATATT [GTGCAC_negctrl_site568] | 6.37 |
| TTTGTTTTTTTGAGAGTGCAATATATATAAAAAGGG [GTGCAC_site9691] | 9.35 |
| AAATATTACATACACGCACACATTAATATATTTAAA [CACACA_site2603] | 7.25 |
| CATATTTGTATATGCACACATAAATTTTTCCATTTC [CACACA_site3467] | 10.2 |
| TTTTTTATTCTTTTTGCACACAGGAAATTTACAGAT [CACACA_site1090] | 10.6 |
| TATATTATTCATTAAGCACACATTATTTTTATAATA [CACACA_site6056] | 6.36 |
| TAAGAATAATGACATAGTACAATTTAATAGATCTAA [XGTACX_site3670] | 6.01 |
| TATATATATATATATTGTACTAATTGTGCAAATGAG [XGTACX_site682] | 10.9 |
| TGAATAAATATATATACACACCCATATATATATATA [CACACA_site8833] | 9.21 |
| GCACACATATAATTAAACATATATTTGTATTATTTT [GTGCAC_negctrl_site327] | 6.5 |
